A3A deaminase: APOBEC3A ssDNA deaminase inhibitors, primary screen, selectivity assay for APOBEC3G inhibitor project, biochemical, FAM/TAMRA oligo cleavage fluorescence; DNA dC->dU-editing enzyme APOBEC-3A (Homo sapiens), P31941; inhibition, % at 20 µM; recombinant A3A, FAM/TAMRA ssDNA deamination fluorescence; 330,000 compounds, 0.41% hits;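 active = at least 40% inhibition at 20 µM here, with at most 30% in a related deaminase screen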;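 also: plate controls were A3A with DMSO for no effect and wells lacking A3A enzyme for full effect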
A3G deaminase: APOBEC3G DNA deaminase inhibitors, primary screen, biochemical, fluorescence, single-stranded DNA substrate, uHTS. DNA dC->dU-editing enzyme APOBEC-3G (Homo sapiens), Q9HC16. recombinant A3G, ssDNA deamination FAM/TAMRA fluorescence. inhibition, % at 20 µM. 330,000 compounds, 0.28% hits. AID 493012, 2011;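 active = inhibition of at least 40% at 20 µM, with no more than 30% in the related APOBEC3A deaminase screen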;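 also: plate controls were DMSO wells with A3G for no effect and wells lacking A3G enzyme for full effect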
PHOSPHO1 inh: PubChem AID 1565; Phosphoethanolamine/phosphocholine phosphatase (Homo sapiens), Q8TCT1; inhibition, % at 13.3 µM; recombinant PHOSPHO1, absorbance phosphatase assay; 290,000 compounds, 1.1% hits; in the data active = inhibition above about 60%
PABP FP inh: PABP poly(A) RNA binding inhibitors, primary screen, biochemical, fluorescence polarization, uHTS; 290,000 compounds, 1% hits; Polyadenylate-binding protein 1 (Homo sapiens), P11940; calls only at 35 µM;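 also: calls also rest on retests at 20 µM and on dose response follow-up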
Target sequence (P11940 whole entry, looked up): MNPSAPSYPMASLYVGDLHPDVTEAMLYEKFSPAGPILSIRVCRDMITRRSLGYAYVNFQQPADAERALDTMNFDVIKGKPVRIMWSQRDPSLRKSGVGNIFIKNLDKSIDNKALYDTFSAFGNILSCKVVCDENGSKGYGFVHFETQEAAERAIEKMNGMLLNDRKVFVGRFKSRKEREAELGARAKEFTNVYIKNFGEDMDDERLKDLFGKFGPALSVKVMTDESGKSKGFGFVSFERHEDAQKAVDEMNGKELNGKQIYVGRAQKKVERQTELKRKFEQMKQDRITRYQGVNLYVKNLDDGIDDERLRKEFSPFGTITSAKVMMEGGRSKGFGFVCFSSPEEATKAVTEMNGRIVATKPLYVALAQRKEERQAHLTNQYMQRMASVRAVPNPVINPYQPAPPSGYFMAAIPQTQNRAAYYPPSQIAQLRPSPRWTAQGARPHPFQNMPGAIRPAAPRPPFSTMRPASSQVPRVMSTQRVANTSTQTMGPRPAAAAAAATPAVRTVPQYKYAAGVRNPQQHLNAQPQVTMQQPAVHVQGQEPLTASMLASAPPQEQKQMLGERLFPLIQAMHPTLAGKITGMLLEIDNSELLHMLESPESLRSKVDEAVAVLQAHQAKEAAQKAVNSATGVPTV
eIF4H inh: human eIF4H binding inhibitors, primary screen, translation initiation inhibitor project, biochemical, uHTS, fluorescence polarization. eIF4H fluorescence polarization binding assay. inhibition, % at 35 µM. 290,000 compounds, 0.94% hits;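 also: calls also rest on retests at 20 µM and on dose response follow-up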
PABP1 MLLE inh: inhibitors of PABP1 MLLE–PAM2 peptide binding, primary screen, biochemical, fluorescence polarization, FITC-PAM2, GST-MLLE. Polyadenylate-binding protein 1 (Homo sapiens), P11940. inhibition, % at 20 µM. 360,000 compounds, 0.36% hits; in the data active = inhibition above about 35%, passing the limit was not always enough;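 also: plate controls were DMSO wells with GST-MLLE for no effect and wells lacking GST-MLLE protein for full effect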
APOBEC3A confirm: APOBEC3A deaminase inhibitors, retest, confirmation, selectivity assay for APOBEC3G inhibitor project, biochemical, single concentration, fluorescence readout | shares compounds with A3A deaminase | recombinant A3A, ssDNA deaminase UDG fluorescence assay | inhibition, % at 20 µM | 1,400 compounds, 63% hits;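 active = inhibition reaching a set limit, 80% of the first screen's cutoff, at 20 µM in any replicate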;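 also: plate controls were DMSO wells with A3A for no effect and wells lacking A3A enzyme for full effect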
UDG A3A counter: E. coli UDG inhibitors, confirmation, counter-screen for APOBEC3A inhibitor project, biochemical, single concentration, fluorescence, FAM/TAMRA oligo; inhibition, % at 20 µM; 1,000 tested, under 10 active; shares compounds with A3A deaminase; UDG counterscreen, FAM/TAMRA uracil oligo fluorescence
Numbers without * were called inactive; i = inactive; ? = inconclusive; . = no result shown; + = active, no number. A selection: hits, their analogues and other compounds. The true share with any hit is near 2.6%. Unless noted, no rule for the calls is given here.

SMILES	A3A deaminase	A3G deaminase	PHOSPHO1 inh	PABP FP inh	eIF4H inh	PABP1 MLLE inh	APOBEC3A confirm	UDG A3A counter
Cc1c(Cl)cccc1NC(=O)CNC(=O)c1ccc(F)cc1	-2.1	-5.7	-11.7	i	-10.5	-3.4	.	.
CCCNc1c(F)c(F)c2c(C)c3ccccc3nc2c1F	42.1*	-3.4	10.0	+	100.8*	120.8	-8.6	-17.6
COc1ccc2oc(C(=O)OCC(=O)Nc3ccc(NC(C)=O)cc3)c(C)c2c1	46.6*	2.2	.	.	.	-22.6	0.3	.
CCN1CCN(c2ccc(S(=O)(=O)N3CCCCC3)cc2NC(=O)COc2ccc(F)cc2Cl)CC1	55.9*	10.5	24.0	i	-5.2	-109.2	52.9*	-4.0
Cc1cc(=O)[nH]c(N/N=C/c2ccc(Cl)cc2Cl)n1	-4.2	-8.5	29.2	i	-27.2	-5.5	.	.
Cc1ccc(C)c(OCCC(=O)OCC(=O)N2c3ccccc3NC(=O)C2(C)C)c1	51.9*	20.2	.	.	.	-93.2	55.5*	3.5
COc1cccc(/C=N/n2c(C3CCCCC3)n[nH]c2=S)c1O	-3.7	13.4	9.7	i	-3.1	-18.5	.	.
CC(Oc1ccc(F)cc1)C(=O)Nc1cc(S(=O)(=O)N2CCCCC2)ccc1N1CCOCC1 (centres undefined)	42.2*	4.0	.	.	.	-67.3	2.6	.
CCn1c(O)c(C=NCc2ccccc2)sc1=S	-6.4	-8.4	24.6	i	-8.8	19.5	.	.
O=C(C1=NN(c2ccccc2)C2C(=O)N(c3ccc(Cl)cc3)C(=O)C12)c1ccccc1 (centres undefined)	.	.	11.3	i	?	12.8	.	.
NC(=O)Cc1c[nH]c2cccc(O)c12	-8.7	-3.7	-19.3	i	5.5	-2.1	.	.
Cc1ccc(C(=O)NNC(=O)c2ccncc2)cc1C	-4.3	-8.8	.	i	-6.8	-1.1	.	.
CCN(CC)C(=O)Cn1cc(C(=O)C(=O)N2CCN(c3ccccc3)CC2)c2ccccc21	-3.9	-5.1	59.4	i	2.5	-2.3	.	.
CCOc1ccc2[nH]c(=O)c(CN(Cc3ccco3)Cc3nnnn3Cc3ccccc3)cc2c1	1.4	-0.2	-29.9	i	1.9	15.9	.	.
C=CCCC(=O)NC1CC(C)(C)Cc2c1cnn2-c1ccc(OC)cc1 (centres undefined)	-0.5	-5.7	40.3	i	-6.1	-5.8	.	.
O=C(Cc1cccs1)Nc1nnc(Cc2ccccc2)s1	63.8*	28.7	-2.3	i	60.7	9.3	45.9*	-2.9
O=c1oc(-c2ccccc2NS(=O)(=O)c2ccccc2)nc2ccccc12	50.2*	-0.9	11.7	i	5.3	2.2	-1.8	-2.7
Cc1cccc(OCc2nnc(SCC(=O)Nc3ncc(C)s3)o2)c1	-1.6	-9.3	20.0	i	0.1	7.7	.	.
CC(C)=CCCC1=CCC2C(=O)NNC(=O)C2C1 (centres undefined)	58.5*	-7.0	-7.3	i	-2.7	-9.8	-0.7	2.0
CC(=O)NNC(=S)NC(=O)c1cccc([N+](=O)[O-])c1	-4.2	23.3	57.5	i	-5.9	18.9	.	.
CCOC(=O)Nc1sc(C)c(C)c1C(=O)OCC	-2.8	-3.8	-6.9	i	-5.6	7.6	.	.
COC(=O)c1ccc(NC(=O)CSc2ccccn2)cc1	54.7*	3.9	42.3	i	-2.8	-90.4	6.0	.
Cc1ccc2[nH]c(=O)c(CN(CCc3ccccc3)Cc3nnnn3CC3CCCO3)cc2c1 (centres undefined)	-2.7	-7.5	-0.9	i	0.9	14.1	.	.
O=C(NCc1ccco1)c1nc(-c2ccc(F)cc2)no1	40.1*	-9.3	22.8	i	0.2	-8.0	-3.1	-2.3
O=[N+]([O-])c1cccc(/C=N/n2cnnc2)c1O	3.6	-5.8	10.7	i	3.4	12.7	.	.
SMILES	A3A deaminase	A3G deaminase	PHOSPHO1 inh	PABP FP inh	eIF4H inh	PABP1 MLLE inh	APOBEC3A confirm	UDG A3A counter
COc1ccc(/C=C/c2nnc(NC(=O)CC(C)C)s2)cc1	-0.6	0.8	20.0	i	-3.3	-17.9	.	.
CSc1cccc(N2CC(C(=O)Nc3cccc(S(=O)(=O)N4CCCC4)c3)CC2=O)c1 (centres undefined)	56.4*	14.9	.	.	.	-119.6	13.7	.
COCc1cc(=O)n2[nH]c(-c3ccco3)cc2n1	6.6	5.7	20.3	i	-0.8	15.3	.	.
COc1cc(CNn2cn[nH]c2=S)cc(Cl)c1OCc1ccc(F)cc1	1.9	-6.8	-12.3	i	-4.4	-32.6	.	.
Cc1ccc(C(=O)O)cc1-c1ccc(C=C2C(=O)c3ccccc3C2=O)o1	43.8*	12.3	5.5	i	27.6	-158.6	35.5*	-1.7
O=C(CN1C(=O)C2CCCCC2C1=O)OCC(=O)c1ccc(Cl)s1 (centres undefined)	-1.9	-6.2	28.5	i	-2.7	-3.4	.	.
COc1cc(NC(=O)c2noc3c2CCC3)c(OC)cc1Cl	48.5*	21.4	12.4	i	67.9	13.7	55.0*	1.1
CN1C(=O)C(=O)/C(=C(/O)c2ccc(Br)cc2)C1c1ccc(F)cc1 (centres undefined)	-3.3	-1.3	27.3	i	-1.7	2.8	.	.
COc1ccccc1C1=NOC(C)(c2nnc(-c3cccc(Cl)c3)o2)C1 (centres undefined)	-4.7	-11.4	.	.	.	-2.7	.	.
CC[N+]1=CN(c2ccccc2)C(C)=CC1(C)C	60.8*	24.0	-5.8	i	-4.7	-95.1	28.0	.
CCc1cc2c(=O)nc3n(c2s1)Cc1ccccc1/C3=C(/O)c1ccccc1Cl	0.5	0.2	27.6	i	98.3	16.6	.	.
COc1ccccc1NS(=O)(=O)c1ccc(/C=C/C(=O)O)cc1	-0.8	-1.2	20.1	i	-8.1	15.0	.	.
COc1cc(C(=O)N=c2sccn2C)c([N+](=O)[O-])cc1OC	53.4*	9.8	-0.6	i	-9.6	-47.9	5.8	.
Cc1cccc(S(=O)(=O)NNC(=O)Cc2cccn2C)c1	58.3*	-8.0	-44.7	i	3.1	4.0	-1.6	2.2
O=C(Nc1ccc(-c2cn3ccsc3n2)cc1)C1CC1	77.5*	-2.3	88.3*	i	12.1	-88.3	10.3	-1.1
